# PMC5540273 (PLoS ONE, 2017)
# “And” between values parts separate entries of the source, which are not always exact repeats. Equal entries are not always repeated. Where two headings read alike, the source gives them in different places.
# What was measured:
# Conditions in all cases: concentration: 1 μM, replicates: in singlicate, n = 1
# ERN1 = tested on: ERN1
# FAK = tested on: T1, FAK
# T1 construct: gene PTK2
# FER = tested on: FER
# FES = tested on: FES
# FGFR1 = tested on: FGFR1
# FGFR2 = tested on: FGFR2
# FGFR3 = tested on: FGFR3
# FGFR4 = tested on: FGFR4
# FGR = tested on: FGR
# FLT1 = tested on: FLT1
# 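Further: KINOMEscan kinase panel screen.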
compound,measurement,setting,value
C[C@@H](Oc1cc(-n2cnc3ccc(NC(=O)NC(C)(C)C)cc32)sc1C(N)=O)c1ccccc1Cl [GSK346294],%Inh,ERN1,13%
same,%Inh,FAK,0%
same,%Inh,FER,43%
same,%Inh,FES,0%
same,%Inh,FGFR1,13%
same,%Inh,FGFR2,0%
same,%Inh,FGFR3,30%
same,%Inh,FGFR4,14%
same,%Inh,FGR,8%
same,%Inh,FLT1,46%
CN(C1=C(c2ccccc2)C(=O)NC1=O)c1ccccc1 [SB-334860],%Inh,ERN1,20%
same,%Inh,FAK,0%
same,%Inh,FER,19%
same,%Inh,FES,0%
same,%Inh,FGFR1,0%
same,%Inh,FGFR2,0%
same,%Inh,FGFR3,24%
same,%Inh,FGFR4,18%
same,%Inh,FGR,17%
same,%Inh,FLT1,0%
c1ccc(-c2n[nH]cc2-c2ccnc3ccccc23)nc1 [GW271431],%Inh,ERN1,0%
same,%Inh,FAK,0%
same,%Inh,FER,31%
same,%Inh,FES,0%
same,%Inh,FGFR1,6%
same,%Inh,FGFR2,0%
same,%Inh,FGFR3,13%
same,%Inh,FGFR4,11%
same,%Inh,FGR,26%
same,%Inh,FLT1,47%
Cc1nnc(-c2ccc3ncc(-c4ccc(S(C)=O)cc4)n3c2)o1 (centres unmarked),%Inh,ERN1,10%
same,%Inh,FAK,0%
same,%Inh,FER,0%
same,%Inh,FES,4%
same,%Inh,FGFR1,0%
same,%Inh,FGFR2,0%
same,%Inh,FGFR3,0%
same,%Inh,FGFR4,0%
same,%Inh,FGR,0%
same,%Inh,FLT1,0%
O=C1NC(=O)C(N2CCc3ccccc32)=C1c1cccc(Cl)c1 [SB-408010],%Inh,ERN1,27%
same,%Inh,FAK,0%
same,%Inh,FER,0%
same,%Inh,FES,31%
same,%Inh,FGFR1,5%
same,%Inh,FGFR2,15%
same,%Inh,FGFR3,0%
same,%Inh,FGFR4,0%
same,%Inh,FGR,22%
same,%Inh,FLT1,11%
CN1c2ccc(NCc3ccc(F)cc3)cc2-c2c(cnn2C)S1(=O)=O,%Inh,ERN1,0%
same,%Inh,FER,0%
same,%Inh,FES,4%
same,%Inh,FGFR1,2%
same,%Inh,FGFR2,2%
same,%Inh,FGFR3,0%
same,%Inh,FGFR4,0%
same,%Inh,FGR,0%
same,%Inh,FLT1,0%
COc1cc2c(cc1OC[C@@H](O)CO)ncc1c3ccc(C#N)cc3[nH]c21,%Inh,ERN1,0%
same,%Inh,FAK,0%
same,%Inh,FER,0%
same,%Inh,FES,8%
same,%Inh,FGFR1,0%
same,%Inh,FGFR2,0%
same,%Inh,FGFR3,0%
same,%Inh,FGFR4,0%
same,%Inh,FGR,30%
same,%Inh,FLT1,0%
COc1ccc(Nc2ncc(C#N)c(Nc3ccccc3C(N)=O)n2)cc1N1CCN(C)CC1.Cl [GSK1558669],%Inh,ERN1,92%
same,%Inh,FAK,100%
same,%Inh,FER,99.5%
same,%Inh,FES,99.3%
same,%Inh,FGFR1,100%
same,%Inh,FGFR2,99.8%
same,%Inh,FGFR3,99.9%
same,%Inh,FGFR4,85%
same,%Inh,FGR,96.5%
same,%Inh,FLT1,100%
CC(=O)Nc1ccc(COc2ccc(Nc3ccnc4cc(-c5ccccn5)ccc34)cc2)cc1.Cl [GW440148],%Inh,ERN1,17%
same,%Inh,FAK,1%
same,%Inh,FER,0%
same,%Inh,FES,13%
same,%Inh,FGFR1,0%
same,%Inh,FGFR2,0%
same,%Inh,FGFR3,14%
same,%Inh,FGFR4,0%
same,%Inh,FGR,36%
same,%Inh,FLT1,99.2%
CC(C)(C)n1cnc2c(N)ncnc21 [SKF-97359],%Inh,ERN1,0%
same,%Inh,FAK,0%
same,%Inh,FER,45%
same,%Inh,FES,0%
same,%Inh,FGFR1,0%
same,%Inh,FGFR2,0%
same,%Inh,FGFR3,0%
same,%Inh,FGFR4,0%
same,%Inh,FGR,8%
same,%Inh,FLT1,7%
Fc1ccc(-c2ncn(CCCN3CCOCC3)c2-c2ccccn2)cc1 [SB-211742],%Inh,ERN1,0%
same,%Inh,FAK,29%
same,%Inh,FER,0%
same,%Inh,FES,10%
same,%Inh,FGFR1,0%
same,%Inh,FGFR2,0%
same,%Inh,FGFR3,0%
same,%Inh,FGFR4,0%
same,%Inh,FGR,27%
same,%Inh,FLT1,23%
CNc1ncnc2[nH]ncc12 [SKF-18355],%Inh,ERN1,33%
same,%Inh,FAK,0%
same,%Inh,FER,30%
same,%Inh,FES,0%
same,%Inh,FGFR1,0%
same,%Inh,FGFR2,0%
same,%Inh,FGFR3,5%
same,%Inh,FGFR4,0%
same,%Inh,FGR,0%
same,%Inh,FLT1,0%
Nc1nccc(-c2c(-c3ccc(F)cc3)ncn2C2CCN(CC(F)(F)F)CC2)n1 [SB-236560],%Inh,ERN1,0%
same,%Inh,FAK,0%
same,%Inh,FER,4%
same,%Inh,FES,0%
same,%Inh,FGFR1,0%
same,%Inh,FGFR2,0%
same,%Inh,FGFR3,0%
same,%Inh,FGFR4,0%
same,%Inh,FGR,0%
same,%Inh,FLT1,9%
N#Cc1c(N2CCOCC2)sc(-c2ccn[nH]2)c1-c1ccc(Cl)cc1,%Inh,ERN1,4%
same,%Inh,FAK,0%
same,%Inh,FER,11%
same,%Inh,FES,27%
same,%Inh,FGFR1,7%
same,%Inh,FGFR2,12%
same,%Inh,FGFR3,0%
same,%Inh,FGFR4,0%
same,%Inh,FGR,22%
same,%Inh,FLT1,0%
O=C(Nc1cccc(-c2nn3ncccc3c2-c2ccnc(Nc3cccc(C(F)(F)F)c3)n2)c1)c1c(F)cccc1F [GSK299495],%Inh,ERN1,15%
same,%Inh,FAK,0%
same,%Inh,FER,24%
same,%Inh,FES,0%
same,%Inh,FGFR1,0%
same,%Inh,FGFR2,0%
same,%Inh,FGFR3,0%
same,%Inh,FGFR4,0%
same,%Inh,FGR,95.5%
same,%Inh,FLT1,91.5%
Cl.Cl.Cl.Fc1ccc(-c2ncn(C3CCNCC3)c2-c2ccnc(Nc3ccccc3)n2)cc1 [SB-238039],%Inh,ERN1; 1 µM,19% and 6%
same,%Inh,FAK,0%
same,%Inh,FER; 1 µM,0% and 1%
same,%Inh,FES,0%
same,%Inh,FGFR1; 1 µM,11% and 0%
same,%Inh,FGFR2,0%
same,%Inh,FGFR3,0%
same,%Inh,FGFR4,0%
same,%Inh,FGR; 1 µM,60% and 41%
same,%Inh,FLT1; 1 µM,7% and 25%
NCCNS(=O)(=O)c1ccc(-c2ccnc3[nH]ccc23)cc1 [GSK977617],%Inh,ERN1; 1 µM,31% and 6%
same,%Inh,FAK; 1 µM,5% and 0%
same,%Inh,FER; 1 µM,53% and 22%
same,%Inh,FES; 1 µM,11% and 0%
same,%Inh,FGFR1; 1 µM,57% and 38%
same,%Inh,FGFR2; 1 µM,6% and 0%
same,%Inh,FGFR3; 1 µM,6% and 10%
same,%Inh,FGFR4; 1 µM,11% and 6%
same,%Inh,FGR; 1 µM,31% and 11%
same,%Inh,FLT1; 1 µM,60% and 33%
O=C(NOCC1CC1)c1ccc(F)c(F)c1Nc1ccc(I)cc1Cl,%Inh,ERN1,0%
same,%Inh,FAK,0%
same,%Inh,FER,0%
same,%Inh,FES,0%
same,%Inh,FGFR1,0%
same,%Inh,FGFR2,0%
same,%Inh,FGFR3,0%
same,%Inh,FGFR4,0%
same,%Inh,FGR,0%
same,%Inh,FLT1,10%
CCCCCc1nc2c(N)ncnc2n1CCCCC [SKF-97255],%Inh,ERN1,13%
same,%Inh,FAK,0%
same,%Inh,FER,13%
same,%Inh,FES,0%
same,%Inh,FGFR1,11%
same,%Inh,FGFR2,0%
same,%Inh,FGFR3,0%
same,%Inh,FGFR4,0%
same,%Inh,FGR,7%
same,%Inh,FLT1,0%
CCc1nc(-c2cccc(C)c2)c(-c2ccnc(NCc3ccccc3)c2)s1,%Inh,ERN1,16%
same,%Inh,FAK,0%
same,%Inh,FER,0%
same,%Inh,FES,6%
same,%Inh,FGFR1,0%
same,%Inh,FGFR2,8%
same,%Inh,FGFR3,0%
same,%Inh,FGFR4,0%
same,%Inh,FGR,8%
same,%Inh,FLT1,0%
Cc1c(Cn2c(C)nn3c(=O)cc(N4CCOC(C)C4)nc23)cccc1C(F)(F)F (centres unmarked) [GSK2344444],%Inh,ERN1,24%
same,%Inh,FAK,0%
same,%Inh,FER,25%
same,%Inh,FES,0%
same,%Inh,FGFR1,3%
same,%Inh,FGFR2,0%
same,%Inh,FGFR3,4%
same,%Inh,FGFR4,0%
same,%Inh,FGR,0%
same,%Inh,FLT1,25%
